Source: PubChem BioAssay
BAZ2B block: blocks human BAZ2B; Q9UIF8; AlphaScreen BAZ2B-H3K14Ac peptide displacement; Potency, µM (doses to about 114 µM), for the others: at the top dose activity change, negative = inhibition, hits mostly inhibitors; 360,000 tested, 4.4% active; AID 504333; further: potency means the concentration at half of the fitted maximal effect; on the % scale 0 is the no-effect control and ±100 the full control effect; nearly all actives have a fitted effect of over 60% in size
Target sequence (Q9UIF8 whole entry, looked up): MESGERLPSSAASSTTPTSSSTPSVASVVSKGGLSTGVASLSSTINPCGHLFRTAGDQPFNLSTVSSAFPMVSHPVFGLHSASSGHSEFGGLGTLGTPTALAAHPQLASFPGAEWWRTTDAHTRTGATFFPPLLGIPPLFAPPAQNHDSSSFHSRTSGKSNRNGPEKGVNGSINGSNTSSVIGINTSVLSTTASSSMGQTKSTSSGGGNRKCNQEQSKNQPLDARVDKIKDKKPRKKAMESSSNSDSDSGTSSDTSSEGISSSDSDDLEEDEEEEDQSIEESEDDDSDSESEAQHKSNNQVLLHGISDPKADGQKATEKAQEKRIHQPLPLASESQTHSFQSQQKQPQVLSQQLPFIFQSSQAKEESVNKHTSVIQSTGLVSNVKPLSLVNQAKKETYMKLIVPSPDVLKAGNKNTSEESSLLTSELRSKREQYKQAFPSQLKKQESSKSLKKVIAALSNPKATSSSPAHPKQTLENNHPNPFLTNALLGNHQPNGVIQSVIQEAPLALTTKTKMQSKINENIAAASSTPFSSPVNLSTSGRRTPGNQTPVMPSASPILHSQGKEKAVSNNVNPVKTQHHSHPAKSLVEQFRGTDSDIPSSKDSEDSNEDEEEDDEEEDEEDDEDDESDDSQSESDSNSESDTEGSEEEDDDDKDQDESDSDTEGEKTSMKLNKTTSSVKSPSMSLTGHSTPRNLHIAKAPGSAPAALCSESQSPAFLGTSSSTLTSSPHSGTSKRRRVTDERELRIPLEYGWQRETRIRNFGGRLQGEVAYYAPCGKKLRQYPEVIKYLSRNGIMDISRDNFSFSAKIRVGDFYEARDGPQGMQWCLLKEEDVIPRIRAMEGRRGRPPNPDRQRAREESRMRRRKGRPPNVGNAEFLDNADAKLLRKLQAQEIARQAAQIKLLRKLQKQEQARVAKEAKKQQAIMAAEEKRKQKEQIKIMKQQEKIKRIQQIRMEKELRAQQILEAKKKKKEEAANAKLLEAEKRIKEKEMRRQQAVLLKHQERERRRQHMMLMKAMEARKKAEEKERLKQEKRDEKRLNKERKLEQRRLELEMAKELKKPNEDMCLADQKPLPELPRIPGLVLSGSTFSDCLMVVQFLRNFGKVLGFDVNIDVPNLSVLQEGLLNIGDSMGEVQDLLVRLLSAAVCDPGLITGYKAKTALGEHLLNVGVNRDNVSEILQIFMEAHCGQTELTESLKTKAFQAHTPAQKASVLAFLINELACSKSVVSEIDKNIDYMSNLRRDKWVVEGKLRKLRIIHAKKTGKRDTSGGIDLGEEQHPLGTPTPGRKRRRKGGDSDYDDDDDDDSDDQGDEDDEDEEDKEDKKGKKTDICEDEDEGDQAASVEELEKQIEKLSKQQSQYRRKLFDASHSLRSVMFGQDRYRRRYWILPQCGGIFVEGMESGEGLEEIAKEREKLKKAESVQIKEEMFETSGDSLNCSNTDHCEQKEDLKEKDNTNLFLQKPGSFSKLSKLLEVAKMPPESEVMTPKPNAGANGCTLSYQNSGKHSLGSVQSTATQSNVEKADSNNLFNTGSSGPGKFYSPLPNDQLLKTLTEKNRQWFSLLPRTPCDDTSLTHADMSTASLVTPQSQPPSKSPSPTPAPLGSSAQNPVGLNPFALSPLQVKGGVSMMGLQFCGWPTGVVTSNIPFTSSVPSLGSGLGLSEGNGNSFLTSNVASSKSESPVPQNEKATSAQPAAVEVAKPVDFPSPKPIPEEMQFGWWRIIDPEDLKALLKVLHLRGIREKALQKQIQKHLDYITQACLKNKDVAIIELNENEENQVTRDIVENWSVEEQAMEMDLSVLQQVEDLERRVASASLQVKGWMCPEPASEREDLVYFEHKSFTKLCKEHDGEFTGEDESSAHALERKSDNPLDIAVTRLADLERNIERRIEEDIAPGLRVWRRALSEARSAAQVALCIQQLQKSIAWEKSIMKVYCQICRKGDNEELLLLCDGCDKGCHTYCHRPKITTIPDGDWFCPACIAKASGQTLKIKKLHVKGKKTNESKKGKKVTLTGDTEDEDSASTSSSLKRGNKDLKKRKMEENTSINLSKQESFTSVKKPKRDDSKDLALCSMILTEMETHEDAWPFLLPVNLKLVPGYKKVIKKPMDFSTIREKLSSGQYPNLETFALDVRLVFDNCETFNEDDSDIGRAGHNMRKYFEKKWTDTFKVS
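Complex of BAZ2B and biotin-H3K14Ac (50 nM apiece) forms over 30 min at RT, then faces library compounds up to 110 uM for another 30 min; AlphaScreen beads added, 20 min dark incubation, luminescence read.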
PLK1 PBD block: inhibitors of human PLK1 polo-box domain binding | P53350 | Potency, µM, inactives show max response, negative = inhibition, usual class: inhibitors | Plk1 PBD binding of FITC phosphopeptide, fluorescence polarization | 360,000 tested, 2.8% active | AID 720504; further: potency means the concentration at half of the fitted maximal effect; series mostly up to about 57 µM; on the % scale 0 is the no-effect control and ±100 the full control effect; nearly all actives have a fitted effect of over 65% in size
KAT2A inh: GCN5L2 (KAT2A) acetyltransferase inhibition; 390,000 tested, 0.21% active; GCN5L2 HAT assay, ThioGlo1 CoA-SH fluorescence; Potency, µM (highest dose often 58.9 µM), for the others: top-dose activity change, negative = inhibition, most hits filed as inhibitors; Q92830; further: potency means the concentration at half of the fitted maximal effect; on the % scale 0 is the no-effect control and ±100 the full control effect
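Titration-based screen in which CoA formation is detected via maleimide probe ThioGlo1 (50uM) turning fluorescent on thiol reaction; substrates H3(1-25) 75uM and acetyl-CoA 70uM, GCN5L2 20nM, 20 min incubation at room temperature.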
HP1b binding inh: HP1-beta chromodomain-methylated histone interaction inhibition; AlphaScreen HP1-beta / biotin-H3K9me3 peptide binding; 390,000 tested, 0.56% active; AID 540317; Potency, µM (top dose mostly 114 µM), inactives show top-dose activity change, negative = inhibition, most hits filed as inhibitors; P83916; further: potency means the concentration at half of the fitted maximal effect; nearly all actives have a fitted effect of over 70% in size
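Compound inhibition of the preformed complex between 50 nM HP1-beta and 50 nM biotinylated H3K9me3 peptide was read by AlphaScreen. Buffer was PBS pH 7.4 with 0.01% Tween-20. Incubations ran 30 min at room temperature, with 10 ug/mL donor/acceptor beads.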
PI5P4Ka inh: blocks human PI5P4K alpha kinase activity; P48426; PI5P4Kalpha enzyme, ADP-Glo luminescence, 60 min; stronger effect = lower value; max response, %; 330,000 tested, 1.2% active; AID 652105; active means max response of -50% or lower; inconclusive means between -30% and -50%; inactive means -30% or higher; further: value at the top dose of about 77 µM; on the % scale 0 is the no-effect control and ±100 the full control effect
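Reactions run in 0.038 M HEPES pH 7.4, 0.28 mM EGTA, 0.1% CHAPS and 5% DMSO, with PI5P4Kalpha, substrate, compound and 5 microM ATP final, one hour at room temperature. Readout is ADP-Glo luminescence.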
JMJD2A Tudor inh: inhibitors of human JMJD2A Tudor domain. 390,000 tested, 4.4% active. Potency, µM (series often up to 114 µM), for the others: at the top dose activity change, negative = inhibition, actives largely listed as inhibitors. AlphaScreen JMJD2A-Tudor / H3K4me3 peptide binding. O75164. AID 504339; further: potency means the concentration at half of the fitted maximal effect; on the % scale 0 is the no-effect control and ±100 the full control effect; nearly all actives have a fitted effect of over 50% in size
Numbers without * were called inactive; ? = inconclusive; · = no result shown; [ ] = dose if it differs, or a comment. A selection: hits, their analogues and other compounds. The true share with any hit is near 7%. Unless noted, the call rests on the fitted dose curve; in most records, active means well fitted curve in the direction sought with a large enough effect; inconclusive means small, poorly fitted or top-dose-only effect, or another doubt; inactive means no such curve, though single readings can be large; an effect the other way counts as inactive or inconclusive.

SMILES | BAZ2B block | PLK1 PBD block | KAT2A inh | HP1b binding inh | PI5P4Ka inh | JMJD2A Tudor inh
COc1cc2c(s1)c1cnn(Cc3ccccc3F)c(=O)c1n2C | · | · | · | · | · | -29.9%
CCCCNc1c(-c2ccc(SC(C)CC)c(OC)c2)nc2ccc(Cl)cn12 (stereo unspecified) | · | 2.1% | -27.8% | 71.2% | 2.5 | ?
COc1cc(-c2n[nH]c(=S)n2-c2cccc(C(F)(F)F)c2)cc(OC)c1OC | 4.8% | -22.4% | -3.0% | 13.0% | -5.9 | 89.1µM*
COc1ccc(CCNC(=O)CNCC2CCCO2)cc1OC (stereo unspecified) | ? | -11.5% | 1.3% | ? | · | 3.55µM*
CCc1cc2c(cc3c(=O)n(CC(=O)NC(C)c4ccccc4)ncn32)s1 (stereo unspecified) | -6.9% | · | -1.3% | 8.8% | · | 100µM*
Cn1nnnc1SCC1=C(C(=O)O)N2C(=O)[C@@H](NC(=O)[C@H](O)c3ccccc3)[C@H]2SC1 | 50.1µM* | 13.4µM* | -10.8% | ? | ? | 22.4µM*
CN(C)c1ccc(CCc2ccc(N)cc2)cc1 | · | 3.8% | · | 50.1µM* | 12.0 | 56.2µM*
Cc1cccc(N=C2NN=C(c3c(C)[nH]c4ccccc34)CS2)c1 | ? | -18.6% | -2.0% | -33.9% | ? | 44.7µM*
Nc1ccccc1C(=O)/C=C/c1ccc2c(c1)OCO2 | 14.1µM* | -3.6% | -12.8% | ? | 6.0 | 44.7µM*
COc1ccc(-n2c(=O)c3sc4ccccc4c3n(CC(=O)N3CCCC3)c2=O)cc1 | 4.2% | · | 2.6% | 47.5% | · | -3.6%
COc1cc(OC)cc(C(=O)N/N=C2/SCC(=O)N2Cc2ccco2)c1 | 1.8% | 6.4% | -1.9% | 18.9% | -7.0 | -10.9%
O=C(NCCCN1CCCCC1)C1CCN(c2ncnc3c2nc2n3CCCCC2)CC1 | -18.0% | 26.7µM* | 0.3% | 5.6% | -8.3 | ?
COc1cc(CN2CCN(S(=O)(=O)c3ccc(F)cc3)CC2)cc(OC)c1OC | 4.5% | -12.1% | 2.1% | ? | · | 7.94µM*
COc1ccc2[nH]c(C(=O)O)c(CCN3C(=O)c4cccc([N+](=O)[O-])c4C3=O)c2c1 | 79.4µM* | -11.1% | 0.1% | 36.2% | -6.0 | -15.1%
Cc1ccc(-c2nc3scc(CCNC(=O)Cc4ccc(Cl)cc4)n3n2)cc1 | 5.3% | · | -21.1% | 29.9%[57 µM] | · | -1.6%
C=CCC1NS(=O)(=O)OCC1NC(=O)OCC(Cl)(Cl)Cl (stereo unspecified) | 0.1% | -5.1% | -5.9% | 35.9% | -0.8 | -21.4%
CC(C)(C)S(=O)(=O)/C(C#N)=N/Nc1ccc(S(N)(=O)=O)cc1 | -23.1% | 0.3% | -9.9% | 26.6% | -0.5 | 89.1µM*
Cc1ccc(O)c(Nc2c3ccccc3nc3ccccc23)c1 | 35.5µM* | 4.7% | -3.0% | ? | -13.1 | ?
Oc1ccccc1N1CCN(c2nnnn2-c2ccccc2)CC1 | -12.7% | 29.9µM* | -9.1% | 3.1% | -11.1 | ?
CCn1c(N)c(C(=O)Nc2ccccc2C(=O)OC)sc1=S | ? | 11.9µM* | -2.7% | ? | -13.4 | -16.4%[11.4 µM]
O=[N+]([O-])c1cccc(-c2n[nH]c(=S)n2Cc2ccccc2)c1 | -12.0% | 2.5% | -2.6% | 11.9% | 4.5 | 79.4µM*
CCOc1ccccc1NC(=O)/C(C#N)=C/c1c(C)nn(-c2ccccc2)c1Cl | -3.2% | 0.0% | -8.7% | 12.0% | -0.1 | 44.7µM*
CC(=O)C1=C(O)C(=O)N(C)C1c1ccccc1[N+](=O)[O-] (stereo unspecified) | -18.0% | 26.7µM* | -2.5% | ? | -25.7 | ?
Cc1cccc(N2CCN(C(=O)C3CCCN(C(=O)c4cc5sccc5n4C)C3)CC2)c1C (stereo unspecified) | ? | · | -6.7% | -3.0% | · | ?
CCc1ccc(OCC(=O)N/N=C\c2ccco2)c([N+](=O)[O-])c1 | 44.7µM* | ? | -22.2% | ? | ? | ?
SMILES | BAZ2B block | PLK1 PBD block | KAT2A inh | HP1b binding inh | PI5P4Ka inh | JMJD2A Tudor inh
COC(=O)c1ccc(C2/C(=C(/O)c3ccc(Cl)cc3)C(=O)C(=O)N2C2CCS(=O)(=O)C2)cc1 (stereo unspecified) | ? | -3.4% | -15.0% | -15.6% | 1.8 | 89.1µM*
O=C(c1noc2c1CSc1ccccc1-2)N1CCN(c2ccc(Cl)cc2)CC1 | -9.7%[57.1 µM] | -1.3% | -6.6% | 31.6% | -0.2 | 4.0%
CCCCCCNC(=O)O[C@H]1C[C@@H]2C(=O)N(c3ccccc3)C(=O)[C@@H]2[C@@H]2CN(S(=O)(=O)c3ccc(C)cc3)C[C@]12O | · | -3.3% | · | · | 1.6 | ·
CCOC(=O)c1sc2cc([N+](=O)[O-])cc(SCC(=O)OC)c2c1N | 39.8µM* | -20.6% | -11.7% | ? | · | 44.7µM*
CC(Nc1ccc(S(=O)(=O)N2CCN(C)CC2)cc1[N+](=O)[O-])c1ccccc1 (stereo unspecified) | ? | -1.7% | -4.4% | -27.6% | -7.9 | ?
CCCCC(=O)Nc1nnc(-c2ccco2)o1 | 79.4µM* | 0.0% | 4.4% | 4.1% | 5.3 | 10µM*
Cc1ccc(-n2c(C)n[nH]c2=S)cc1C | 1.4% | -7.9% | 1.3% | 15.6% | -3.0 | 8.91µM*
Cc1ccc(S(=O)(=O)N2CCN(C(=O)COC(=O)c3ccc(O)cc3)CC2)c(C)c1 | 3.1% | -0.3% | -0.3% | 0.6% | -4.7 | 89.1µM*
COc1cccc(NC(=O)CN2CCCN(S(=O)(=O)c3ccc(Br)cc3)CC2)c1 | -19.7% | · | 0.9% | 13.3% | · | -14.6%
COc1ccc(C)cc1Nc1nc(-c2c[nH]c3ccccc23)cs1 | 50.1µM* | ? | -2.2% | -23.6%[57 µM] | -14.4 | ?
C/C(=C\C(=O)OCCCCCCCCC(=O)O)C[C@@H]1OC[C@H](C[C@@H]2O[C@H]2[C@@H](C)[C@H](C)O)[C@@H](O)[C@H]1O | · | -3.2% | -17.5% | 20.1% | 7.5 | -11.0%
CCCc1cc(C(=O)Nc2sc3c(c2C#N)CCC3)no1 | 0.8% | 18.9µM* | -3.8% | -11.1% | -23.2 | -4.2%
COc1cc(SC#N)ccc1N=Cc1c(C)[nH]n(-c2cccc3ccccc23)c1=O | 1.4% | ? | ? | 4.2% | -10.0 | -28.5%
CC1CCN(C(=O)CSc2ccc(-c3ccccc3)nn2)CC1 | ? | -0.1% | 22.5% | 22.9% | -5.4 | 6.6%
